Measurements taken from the supplement of paper PMC10498489.
In all, about 2,300 compounds went through this assay and about 330 (14%) showed activity.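 How the source made its calls: active = median modified Z-score above 1.96; inactive = 1.96 or below.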 The list is a sample of the results.

Tested on: HepG2 Srxn1-GFP reporter cells (+30 nM CDDO-Me)
Assay: Srxn1-GFP intensity median modified Z-score relative to plate median; higher = stronger NRF2 / oxidative stress reporter activation, active = hit call of the paper
Conditions: 10 µM; exposure time: 24h
Summary of the method: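 HepG2 Srxn1-GFP BAC reporter cells (20,000 per well, 96-well plates) were co-exposed to an NRF2 activator at 30 nM and compound at 10 μM (≤0.1% DMSO) for 24 h in three replicate plates. After formaldehyde fixation and Hoechst staining, confocal images were analysed per cell for cytoplasmic GFP, excluding images with under 100 cells. The value is the median over replicates of the per-plate modified Z-score of GFP intensity. Scaling used 1.4826 × median absolute deviation.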

Srxn1-GFP intensity median modified Z-score, inactive:
N[C@@H]1CCCC[C@H]1N [euspeclibcmpd2386] 1.79, CC(C)[N+](C)(CCOC(=O)C1c2ccccc2Oc2ccccc21)C(C)C [euspeclibcmpd254] 0.13, Cc1c(S(=O)(=O)O)oc2c1C(=O)C(=O)c1c-2ccc2c1CCCC2(C)C [euspeclibcmpd2216] 0, CCOC(=O)c1ccc(O)cc1 [euspeclibcmpd974] -0.257, NC(=O)C1CCCN(Cc2cccc(CNc3ncc(F)cn3)c2)C1 (stereo unspecified) 1.1, COc1ccc2c(c1OC)C(=O)O[C@H]2[C@H]1c2c(cc3c(c2OC)OCO3)CCN1C [euspeclibcmpd216] 0.635, N=C(N)c1ccc(N=NNc2ccc(C(=N)N)cc2)cc1 [euspeclibcmpd1093] 0.338, CC(C)(Oc1ccc(Cl)cc1)C(=O)O [euspeclibcmpd1029] -0.706, COc1ccc(-c2coc3c4c(c(CC=C(C)C)c(O)c3c2=O)OC(C)(C)C=C4)cc1 [euspeclibcmpd2167] -0.398, CC1CCC2(C(=O)O)CCC3(C)C(=CCC4C5(C)CC(O)C(O)C(C)(CO)C5CCC43C)C2C1C (stereo not drawn) [euspeclibcmpd1959] -0.237, O=C(O)CC(O)(CC(=O)O)C(=O)O [euspeclibcmpd2464] -0.363, O=C(O)CC(O)(CC(=O)O)C(=O)O [euspeclibcmpd2462] 0.449, CCCC1O[C@@H]2CC3C4CC=C5CC(=O)C=CC5(C)C4[C@@H](O)CC3(C)[C@]2(C(=O)CO)O1 (stereo partly specified) [euspeclibcmpd352] -0.649, COc1cc(OC)c2c(c1Cl)OC1(C(=O)CC(=O)CC1C)C2=O (stereo unspecified) [euspeclibcmpd1388] -0.00204, CC(NC(CCc1ccccc1)C(=O)O)C(=O)N1CCCC1C(=O)O (stereo unspecified) [euspeclibcmpd609] 0.185, CON=C1C[C@]2(C[C@@H]3C[C@@H](C/C=C(\C)C[C@@H](C)/C=C/C=C4\CO[C@@H]5[C@H](O)C(C)=CC(C(=O)O3)[C@]45O)O2)O[C@H](/C(C)=C/C(C)C)C1C (stereo partly specified) [euspeclibcmpd768] -0.575, NC(=O)C1CCCN1C(=O)C(Cc1c[nH]cn1)NC(O)c1ccc(O)[nH]1 (stereo unspecified) [euspeclibcmpd919] 0.145, COc1ccc(-c2coc3cc(O)ccc3c2=O)c(OC)c1 [euspeclibcmpd1838] 1.83, CCc1ccc2c(O)c3c(O)c4c(c(O)c3cc2c1C(=O)OC)C(=O)C=CC4=O [euspeclibcmpd1950] 1.63, O=c1c(CC[S+]([O-])c2ccccc2)c(O)n(-c2ccccc2)n1-c1ccccc1 (stereo unspecified) [euspeclibcmpd282] -0.197, CCC(C(=O)O)c1ccccc1 (stereo unspecified) [euspeclibcmpd2274] -0.651, COc1cc(O)c2c(c1)C(=O)c1cc(C)cc(O)c1C2=O [euspeclibcmpd1472] 0.0189, CN(C)CCN(Cc1ccc(Cl)cc1)c1ccccn1 [euspeclibcmpd1219] -0.833, CCCCC1=NC2(CCCC2)C(=O)N1Cc1ccc(-c2ccccc2-c2nn[nH]n2)cc1 [euspeclibcmpd676] -0.243, NCCCS(=O)(=O)O [euspeclibcmpd386] -0.0155, N=c1ccn2c(n1)O[C@@H]1[C@@H](O)[C@H](CO)O[C@@H]12 [euspeclibcmpd1164] 0.441, CC1CC(=O)NN=C1c1ccc(NN=C(C#N)C#N)cc1 (stereo unspecified) [euspeclibcmpd481] 0.356, COc1ccc2c(C)cc(=O)oc2c1 [euspeclibcmpd1528] -0.287, C[C@]12CCC3c4ccc(OC(=O)c5ccccc5)cc4CCC3C1CC[C@@H]2O (stereo partly specified) [euspeclibcmpd412] 0.298, O=c1cc(-c2ccccc2O)oc2cc(O)ccc12 [euspeclibcmpd1982] -0.161, CN1CCC(c2c3ccccc3cc(=O)c3sccc23)CC1 [euspeclibcmpd331] 0.863, Cc1cccc(C(=O)O)c1O [euspeclibcmpd1013] -0.315, CCCC(=O)N=c1[nH]cnc2c1ncn2C1O[C@@H]2COP(=O)(O)O[C@H]2[C@H]1OC(=O)CCC (stereo partly specified) [euspeclibcmpd1111] 0.97

Srxn1-GFP intensity median modified Z-score, active:
CNCCCN1c2ccccc2Sc2ccccc21 2.13, Cc1ccc(-n2c(C)cc(C(=O)Cn3ncc(Cl)c(Cl)c3=O)c2C)cc1 29, COC(=O)C(C)=CCC12OC(C)(C)C3CC(=CC4C(=O)c5c(OC)c6c(c(CC=C(C)C)c5OC431)OC(C)(CCC=C(C)C)C=C6)C2=O (stereo unspecified) [euspeclibcmpd2284] 55.9, O=C1/C(=C/c2cccs2)CSC/C1=C/c1cccs1 13.2, Cn1cnc([N+](=O)[O-])c1Sc1ncnc2[nH]cnc12 [euspeclibcmpd29] 2.86, COc1ccc2c(c1)CCC1C2CC[C@@]2(C)C1CC[C@@H]2O (stereo partly specified) [euspeclibcmpd2297] 4.5, C1CNCCN1 [euspeclibcmpd2044] 5.44, N=c1[nH]c(=S)c2ncn(C3O[C@H](CO)[C@@H](O)[C@H]3O)c2[nH]1 (stereo partly specified) [euspeclibcmpd1778] 41.1
